HTT ATP protect – protects HTT-Q103 PC12 cells, measured by ATP | PC12 HTT-Q103 induced, cytoprotection, ATP luminescence, 40 h | Potency, µM (top dose mostly 56.4 µM), without a hit: cytoprotection (ATP increase), usual class: activators | 230,000 compounds, 0.14% hits; note: % of control where 0% means no effect; nearly all actives have a fitted effect of over 45% in size
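Quantitative HTS on tebufenozide-induced (100 nM) PC12 cells expressing HTTQ103 exon 1–GFP; compounds tested as a concentration series; survival measured via cellular ATP.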
HttQ103 aggreg – reduces HttQ103-GFP aggregates in PC12 cells | Potency, µM (doses to about 46.1 µM), without a hit: at the highest dose activity change, negative = inhibition, hits mostly inhibitors | 220,000 compounds, 1.1% hits | PC12 HttQ103-GFP aggregates, Acumen cytometry, 40 h; note: % is set by controls: 0 for no effect and ±100 for the full control effect; nearly all actives have a fitted effect of over 60% in size
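Ecdysone-promoter PC12 model expressing HTT exon 1 Q103 fused to GFP, induced by tebufenozide at 100 nM final. Compounds titrated; aggregates sized 1–25 µm scored on a 488 nm laser cytometer.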
ALDH1A1 block – inhibitors of human aldehyde dehydrogenase 1A1 | P00352 | Purified ALDH1A1, NADH fluorescence, propionaldehyde substrate | Potency, µM (doses to about 75.3 µM), without a hit: at the top dose activity, negative = inhibition, most hits filed as inhibitors | 220,000 compounds, 7.3% hits; active = well fitted inhibition curve with a large enough effect, not every such curve was filed as active; inconclusive = small, poorly fitted or top-dose-only effect, or another doubt; inactive = no such curve, though single readings can be large or run the other way;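 note: plate controls were no enzyme wells and a reference inhibitor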
Target sequence (P00352 whole entry, looked up): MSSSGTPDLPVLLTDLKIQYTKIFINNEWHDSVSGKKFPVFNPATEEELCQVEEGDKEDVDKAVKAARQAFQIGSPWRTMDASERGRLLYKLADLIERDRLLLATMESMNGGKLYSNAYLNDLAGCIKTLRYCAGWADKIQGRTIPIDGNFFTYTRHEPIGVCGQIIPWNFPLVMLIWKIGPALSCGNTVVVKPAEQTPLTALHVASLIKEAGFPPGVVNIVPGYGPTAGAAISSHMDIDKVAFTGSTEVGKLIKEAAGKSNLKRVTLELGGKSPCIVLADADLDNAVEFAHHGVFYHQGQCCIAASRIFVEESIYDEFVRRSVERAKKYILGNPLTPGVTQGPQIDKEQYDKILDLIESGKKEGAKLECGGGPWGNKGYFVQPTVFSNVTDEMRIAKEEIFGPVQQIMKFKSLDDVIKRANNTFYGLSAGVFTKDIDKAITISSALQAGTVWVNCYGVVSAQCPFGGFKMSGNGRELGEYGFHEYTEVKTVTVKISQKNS
Lamin A splicing – LMNA splicing modulation; HeLa LMNA splicing GFP/RFP minigene ratio, 48 h; Potency, µM (top dose mostly 46.1 µM), without a hit: top-dose ratio change, negative = inhibition, usual class: inhibitors; 200,000 compounds, 0.01% hits; AID 1487; active = well fitted inhibition curve with a large enough effect in the signal ratio, with a control signal flat, not every such curve was filed as active; inconclusive = small, poorly fitted or top-dose-only effect, or effect the other way, or a change in a side signal; the % refers to the signal ratio; note: % is set by controls: 0 for no effect and ±100 for the full control effect
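S3 HeLa cells stably expressing lamin A-EGFP splicing minigene plus DsRed2, 600 cells/well, 48 h compound exposure at 37C. Laser-scanning cytometry; analysed as GFP (500-530 nm)/RFP (575-640 nm) total intensity ratio; 0.5% DMSO vehicle.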
HPGD inh – inhibitors of human 15-hydroxyprostaglandin dehydrogenase (HPGD); P15428; purified HPGD, NADH fluorescence kinetic, PGE2 substrate; Potency, µM, for the others: at the top dose activity change, negative = inhibition, hits mostly inhibitors; 150,000 compounds, 4.3% hits; AID 894; active = well fitted inhibition curve with a large enough effect, not every such curve was filed as active; inconclusive = small, poorly fitted or top-dose-only effect, or another doubt; inactive = no such curve, though single readings can be large or run the other way; note: % is set by controls: 0 for no effect and ±100 for the full control effect
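20 nM HPGD preincubated 15 min at room temperature with compound in 50 mM Tris-HCl pH 8, 0.01% Tween 20. Started with 1 mM NAD+ and 30 uM prostaglandin E2; NADH fluorescence (360/450 nm) read 5 times over 30-s intervals, last minus first.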
The depositor's hits bear a star; ? = inconclusive; . = no result shown; [ ] = another dose, or the depositor's remark. Compounds with a hit are over-represented: about 8.8% of the library has one in this group of screens. Unless noted, calls come from the whole dose curve; as a rule, active = well fitted curve in the direction sought with a large enough effect; inconclusive = small, poorly fitted or top-dose-only effect, or another doubt; inactive = no such curve, though single readings can be large; an effect the other way counts as inactive or inconclusive. Potency is the fitted concentration of half-maximal effect.

SMILES	HTT ATP protect	HttQ103 aggreg	ALDH1A1 block	Lamin A splicing	HPGD inh
O=C(CCS(=O)(=O)c1cc2c(cc1Cl)NC(=O)CO2)NCCc1ccc(Cl)cc1	.	.	.	6%[46 µM]	.
O=c1cc(CSc2n[nH]c(-c3ccccc3)n2)[nH]c2ccccc12	.	.	.	-7%[46 µM]	.
COc1cc(C(c2sc3nc(C)nn3c2O)N2CC(C)OC(C)C2)cc(OC)c1OC (configuration not stated)	-15%	-5%	4%	-10%	-11%
CS(=O)(=O)N1CC(C(=O)NC2CCCC2)Oc2ccc(Cl)cc21 (configuration not stated)	15%	6%	10µM*	-8%	-8%
Cc1cccc(NC(=S)NC(C)(C)CC(C)(C)C)c1	8.9µM*	?	3%	-11%[46 µM]	.
O=C(NCC(c1ccc(F)cc1)N1CCOCC1)c1cccc(Br)c1 (configuration not stated)	-26%	-2%	7%	-12%[46 µM]	.
COc1ccccc1CNC(=O)c1cnn2c(C)c(Cc3ccc(F)cc3)c(C)nc12	.	.	.	-2%[46 µM]	.
Cc1ccc(/C(N)=N/OC(=O)c2cccs2)cc1	26%[10 µM]	-1%	5%	-15%	-9%
C#CC(=O)N(c1cccc(OC)c1)C(C(=O)NC1CCCC1)c1cccs1 (configuration not stated)	-7%	22%	16µM*	?	?
CC(C)c1ccc(/C=N/NC(=O)c2nnn(-c3nonc3N)c2CSC2=NCCS2)cc1	.	-9%	20µM*	?	-21%
COC(=O)c1c(NC(=S)Nc2ccc(C(=O)N3CCOCC3)cc2)sc2c1CCC2	.	9%	3.5µM*	.	.
Cc1ccc(-c2ccc(=O)n(CC(=O)N3CCN(c4cccc(C)c4)C(C)C3)n2)cc1 (configuration not stated)	-29%	-5%	-7%	-2%	-12%
C[C@H](NC(=O)c1nc[nH]c1C(=O)N[C@@H](Cc1ccccc1)C(=O)OC(C)(C)C)c1ccccc1	6%[10 µM]	4%[9.22 µM]	18µM*	.	.
CCNC(=O)c1c(O)c2ccccc2[nH]c1=O	15%	-7%	-1%	5%	-7%
O=C(NCc1ccccc1)C1CCC1	.	-4%	20%	7%	20µM*
O=C(O)c1cc(-c2ccc(/C=N/N3C(=O)C4C5C=CC(C6CC56)C4C3=O)o2)ccc1Cl (configuration not stated)	.	3%	13µM*	.	.
COc1ccccc1CN1C[C@@H]2C[C@@H](c3ccc(C)cc3)N3CCC[C@@]23C1=O	13%[10 µM]	21%[9.22 µM]	5%	2%[46 µM]	.
Cc1ccn2c(C=O)c(-c3ccc(F)cc3)c(C=O)c2c1	-37%	-20%	13µM*	.	.
CCN1CCN(C2=NC(=O)/C(=C/c3ccc(C)o3)S2)CC1	-21%	18%	20µM*	0%	-19%
Cc1nnc(SCCn2c(Br)nc3c2c(=O)[nH]c(=O)n3C)s1	6%[0.074 µM]	10%	7.9µM*	1%	-14%
COc1ccccc1CNC(=O)c1ccc(S(=O)(=O)N2CCCC2)cc1	-11%	-21%	?	?	.
c1coc(-c2nn3c(-c4ccco4)nnc3s2)c1	-17%	-2%	20µM*	-1%	-26%
Cc1cc([N+](=O)[O-])c(C)c(Br)c1C	-5%[10 µM]	.	-3%[13.5 µM]	.	-11%
CCn1cc(C(=O)NCCCOC)c2cc(OC)c(OC)cc2c1=O	-3%[1.9 µM]	-5%	4%	21%	-19%
CCCSc1nnc(CSc2nc(C)cc(C)n2)n1C	7%	7%	9%	14%[46 µM]	.
Cc1cc(C)nc(SCC(=O)NC2=NC(=O)C(C)S2)n1 (configuration not stated)	8%[10 µM]	-2%	22µM*	6%	?
O=C(CN(c1ccccc1)S(=O)(=O)c1ccccc1)NCCSCc1ccco1	-5%	8%	10µM*	11%	-8%
Cc1ccc(S(=O)(=O)Oc2ccc(/C=C(/NC(=O)c3ccccc3)C(=O)Nc3ccccc3)cc2)cc1	-9%	21%	?	4%	?
CCN1C(=O)C(O)(CC(=O)c2cccc(-n3cccc3)c2)c2ccccc21 (configuration not stated)	6%[10 µM]	2%[9.22 µM]	4.5µM*	0%[46 µM]	.
O=C(/C=C/NCC(=O)c1ccccc1)c1ccc(Br)cc1	-8%[10 µM]	-6%	7.9µM*	-15%	-27%

High-throughput results: PubChem BioAssay, National Center for Advancing Translational Sciences (NCATS)
